Each structure is given as a SMILES string. Inconclusive results are not listed. Activity calls are given as the source filed them. How the source made its calls, unless noted: active means hit-call score of the fitted dose curve at least 0.9, where 1 is the maximum; inconclusive means response in the unintended direction; inactive means score below 0.9.

Assay [1] addresses human Peroxisome Proliferator-activated Receptor alpha (PPARa), PPARA (gene 5465) (UniProt Q07869). Briefly: ATG_PPARa_TRANS: Attagene TRANS-FACTORIAL HepG2 Assay for human Peroxisome Proliferator-activated Receptor alpha (PPARa) (AID 2283001). The method in brief: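 Reporter transcripts quantified by RT-PCR plus capillary electrophoresis after 24 h treatment, fitted upward relative to DMSO. Cells: human HepG2 transiently carrying multiple GAL4-UAS reporter units driven by NR-Gal4 chimeras.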

In assay [2] the target is human Peroxisome Proliferator-activated Receptor delta (PPARd), PPARD (gene 5467) (UniProt Q03181). Description: ATG_PPARd_TRANS: Attagene TRANS-FACTORIAL HepG2 Assay for human Peroxisome Proliferator-activated Receptor delta (PPARd) (AID 2283002). The method in brief:
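Read-out is induced reporter mRNA, quantified by RT-PCR with fluorescent labelling and capillary electrophoresis after 24 h dosing. Cells are HepG2 transiently carrying multiple GAL4-UAS reporter units driven by exogenous NR-GAL4 chimeras; DMSO serves as baseline.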

In assay [3] the target is Peroxisome proliferator-activated receptor gamma (Homo sapiens) (UniProt P37231). Description: ATG_PPARg_TRANS: Attagene TRANS-FACTORIAL HepG2 Assay for human Peroxisome Proliferator-activated Receptor-gamma (PPARg) (AID 2283007). The method in brief: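 After 24 h of chemical exposure, transfected HepG2 cells carrying PPARγ-Gal4 chimera reporter constructs are lysed for RNA. Reporter transcripts are measured by RT-PCR and capillary electrophoresis with fluorescent labelling, and gain of signal is fitted versus DMSO.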
Peroxisome proliferator-activated receptor gamma (Homo sapiens), sequence (P37231 whole entry, looked up, the tested form may be a part): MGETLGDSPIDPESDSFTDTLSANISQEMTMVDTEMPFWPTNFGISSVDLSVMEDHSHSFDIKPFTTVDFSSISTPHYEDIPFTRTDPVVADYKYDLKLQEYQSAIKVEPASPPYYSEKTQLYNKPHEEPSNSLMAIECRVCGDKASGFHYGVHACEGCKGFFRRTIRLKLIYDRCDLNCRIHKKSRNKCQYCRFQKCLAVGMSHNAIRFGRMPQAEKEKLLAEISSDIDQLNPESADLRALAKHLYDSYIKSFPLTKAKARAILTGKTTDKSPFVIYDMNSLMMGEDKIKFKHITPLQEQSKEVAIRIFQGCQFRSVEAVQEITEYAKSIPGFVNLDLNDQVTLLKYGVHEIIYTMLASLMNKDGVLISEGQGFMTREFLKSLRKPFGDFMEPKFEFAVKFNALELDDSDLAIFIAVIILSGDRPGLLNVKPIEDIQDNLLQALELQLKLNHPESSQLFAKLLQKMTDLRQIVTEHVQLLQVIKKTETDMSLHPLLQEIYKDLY

In assay [4] the target is Nuclear receptor subfamily 1 group I member 2 (Homo sapiens) (UniProt O75469). Briefly: ATG_PXR_TRANS: Attagene TRANS-FACTORIAL HepG2 Assay for human Pregnane X Receptor (PXR) (AID 2283008). The method in brief: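 Trans-factorial format: exogenous NR-Gal4 fusion activity, not endogenous factor, in transfected human HepG2 liver cells. After 24 h dosing, RNA isolated, reverse-transcribed, amplified and resolved by capillary electrophoresis; induction scored versus DMSO.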
Nuclear receptor subfamily 1 group I member 2 (Homo sapiens), sequence (O75469 whole entry, looked up, the tested form may be a part): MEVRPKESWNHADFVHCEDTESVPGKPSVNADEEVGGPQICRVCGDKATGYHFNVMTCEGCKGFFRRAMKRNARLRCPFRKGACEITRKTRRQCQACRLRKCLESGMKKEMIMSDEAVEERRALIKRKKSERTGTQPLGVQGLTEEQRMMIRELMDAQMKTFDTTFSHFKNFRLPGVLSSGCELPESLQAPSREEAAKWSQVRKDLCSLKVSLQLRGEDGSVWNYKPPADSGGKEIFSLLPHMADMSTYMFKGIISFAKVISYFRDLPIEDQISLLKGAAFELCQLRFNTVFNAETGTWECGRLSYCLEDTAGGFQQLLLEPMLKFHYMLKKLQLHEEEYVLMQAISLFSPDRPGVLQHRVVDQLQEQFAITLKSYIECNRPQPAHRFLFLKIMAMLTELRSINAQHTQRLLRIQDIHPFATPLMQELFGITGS

The target of assay [5] is human RAR-related Orphan Receptor gamma (RORg), RORC (gene 6097) (UniProt P51449). Briefly: ATG_RORg_TRANS: Attagene TRANS-FACTORIAL HepG2 Assay for human RAR-related Orphan Receptor gamma (RORg) (AID 2283011). The method in brief:
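HepG2 cells transiently transfected with GAL4-UAS reporter units and chimeric RORg-Gal4 construct; after 24 h chemical exposure, reporter mRNA measured by RT-PCR with fluorescent capillary electrophoresis, gain of signal fitted against DMSO.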

For assay [6], the target named is human Retinoid X Receptor beta (RXRb), RXRB (gene 6257) (UniProt P28702). Briefly: ATG_RXRb_TRANS: Attagene TRANS-FACTORIAL HepG2 Assay for human Retinoid X Receptor beta (RXRb) (AID 2283013). The method in brief:
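Readout is reporter transcript induction after 24 h dosing. It is measured by RT-PCR of total RNA followed by fluorescent capillary electrophoresis. HepG2 liver cells carry transfected multiple reporter units driven by an exogenous RXRb-Gal4 fusion; activity is relative to DMSO.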

Assay [7] concerns the target human RAR-related Orphan Receptor beta (RORb), RORB (gene 6096) (UniProt Q92753). Briefly: ATG_RORb_TRANS: Attagene TRANS-FACTORIAL HepG2 Assay for human RAR-related Orphan Receptor beta (RORb) (AID 2283010). The method in brief: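 Read-out is reporter mRNA induction, quantified by RT-PCR with fluorescent capillary electrophoresis, 24 h post-dose in transiently transfected HepG2 expressing exogenous NR-Gal4 chimera. Activity fitted upward versus DMSO.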

Assay [8] concerns the target Retinoic acid receptor RXR-alpha (Homo sapiens) (UniProt P19793). Briefly: ATG_RXRa_TRANS: Attagene TRANS-FACTORIAL HepG2 Assay for human Retinoid X Receptor alpha (RXRa) (AID 2283012). The method in brief:
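TRANS format reporting activity of exogenous RXRa-Gal4 chimera in transiently transfected HepG2, 24 h exposure. Reporter transcripts quantified by RT-PCR with capillary electrophoresis, with gain of signal scored relative to DMSO.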

A short description of assay [9]: BSK_4H_Eotaxin3: BioMAP Diversity Plus: 4H Assay for Eotaxin 3 Biomarker Activity (AID 2283000; active means hit-call score of the fitted dose curve at least 0.9, where 1 is the maximum; inactive means score below 0.9;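 further: CCL26 protein level quantified by ELISA in parallel with SRB cytotoxicity check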). Conditions: primary human endothelial cells (HUVEC); actives raise or lower the signal. The method in brief:
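Eotaxin-3 (CCL26) levels were measured by ELISA in HUVEC primary cultures 24 h post-dosing. Gain or loss of signal was fitted in both directions, with DMSO serving as baseline and negative control.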

Read-out in assay [10]: Intercellular Adhesion Molecule 1 (ICAM1), ICAM1 (gene 3383)
Briefly: BSK_3C_ICAM1: BioMAP Diversity Plus: 3C Assay for Intercellular Adhesion Molecule 1 (ICAM1) Biomarker Activity (AID 2283003; active means hit-call score of the fitted dose curve at least 0.9, where 1 is the maximum; inactive means score below 0.9). Conditions: primary human endothelial cells (HUVEC); actives raise or lower the signal. The method in brief: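 ELISA readout of ICAM1 in human umbilical vein endothelial cells in the 3C system, taken 24 h post-dose. Gain or loss of signal versus DMSO was fitted in both directions, with SRB total-protein staining run in parallel.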

A short description of assay [11]: BSK_3C_Proliferation: Cell Proliferation Assessment in the BioMAP Diversity Plus: 3C Assay (AID 2283006; active means hit-call score of the fitted dose curve at least 0.9, where 1 is the maximum; inactive means score below 0.9). Conditions: primary human endothelial cells (HUVEC). The method in brief: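 Proliferation as total protein: sulforhodamine B (0.1%) stain of TCA-fixed subconfluent human umbilical vein endothelial cells, absorbance 560 nm, 48 h after dosing. Activity fitted in both directions against DMSO baseline.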

Read-out in assay [12]: E-selectin (Homo sapiens) (UniProt P16581)
Description: BSK_3C_Eselectin: BioMAP Diversity Plus: 3C Assay for Eselectin Biomarker Activity (AID 2283015; active means hit-call score of the fitted dose curve at least 0.9, where 1 is the maximum; inactive means score below 0.9;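 further: cell surface E-selectin protein quantified by ELISA 24 h after dosing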). To be noted: primary human endothelial cells (HUVEC); actives raise or lower the signal. The method in brief: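 Primary human umbilical vein endothelial cells (3C system), read 24 h after compound addition; E-selectin measured by ELISA. Bidirectional curve fitting against DMSO baseline; cytotoxicity by parallel SRB total-protein staining.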

Read-out in assay [13]: Interleukin-1 alpha (IL1a), IL1A (gene 3552)
Briefly: BSK_BE3C_IL1a: BioMAP Diversity Plus: BE3C Assay for Interleukin-1 alpha (IL1a) Biomarker Activity (AID 2283016; active means hit-call score of the fitted dose curve at least 0.9, where 1 is the maximum; inactive means score below 0.9). To be noted: primary human bronchial epithelial cells; actives raise or lower the signal. The method in brief: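 IL-1a measured by ELISA after 24 h treatment of human primary bronchial epithelial cells, with gain or loss of signal fitted versus DMSO. Parallel cultures stained with SRB gauge overt cytotoxicity.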

Read-out in assay [14]: Monocyte Chemoattractant Protein-1 (MCP1), CCL2 (gene 6347)
Description: BSK_3C_MCP1: BioMAP Diversity Plus: 3C Assay for Monocyte Chemoattractant Protein-1 (MCP1) Biomarker Activity (AID 2283017; active means hit-call score of the fitted dose curve at least 0.9, where 1 is the maximum; inactive means score below 0.9). To be noted: primary human endothelial cells (HUVEC); actives raise or lower the signal. The method in brief: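 Human umbilical vein endothelial cells (3C system) exposed to chemicals for 24 h; MCP-1 quantified by ELISA against the DMSO baseline with bidirectional fitting, and parallel SRB staining used to assess cytotoxicity.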

Read-out in assay [15]: Monocyte Chemoattractant Protein-1 (MCP1), CCL2 (gene 6347)
Description: BSK_4H_MCP1: BioMAP Diversity Plus: 4H Assay for Monocyte Chemoattractant Protein-1 (MCP1) Biomarker Activity (AID 2283018; active means hit-call score of the fitted dose curve at least 0.9, where 1 is the maximum; inactive means score below 0.9). To be noted: primary human endothelial cells (HUVEC); actives raise or lower the signal. The method in brief: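 ELISA of MCP-1 (CCL2) 24 h after chemical dosing of HUVEC in the BioMAP 4H system. Gain or loss versus DMSO fitted; parallel SRB staining (560 nm) tracked overt cytotoxicity.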

Read-out in assay [16]: Human Leukocyte Antigen - DR isotype (HLADR), HLA-DRA (gene 3122)
Briefly: BSK_3C_HLADR: BioMAP Diversity Plus: 3C Assay for Human Leukocyte Antigen - DR isotype (HLADR) Biomarker Activity (AID 2283019; active means hit-call score of the fitted dose curve at least 0.9, where 1 is the maximum; inactive means score below 0.9;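 further: ELISA of cell-surface HLA-DR on HUVEC 24 h after dosing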). To be noted: primary human endothelial cells (HUVEC); actives raise or lower the signal. The method in brief:
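HUVEC monoculture, HLA-DR measured by ELISA 24 h after chemical dosing. Fitted bidirectionally against DMSO baseline; parallel SRB staining assessed cytotoxicity, with 3C proliferation read by SRB at 48 h.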

Assay [17] has as its target human Thyroid Receptor alpha (THRa1), THRA (gene 7067) (UniProt P10827). Description: ATG_THRa1_TRANS: Attagene TRANS-FACTORIAL HepG2 Assay for human Thyroid Receptor alpha (THRa1) (AID 2283014). The method in brief: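 HepG2 cells transiently transfected with chimeric NR-Gal4 and GAL4-UAS reporter units, dosed 24 h. Reporter mRNA quantified by RT-PCR, fluorescent labeling, HpaI digestion and capillary electrophoresis; gain-of-signal fit versus DMSO.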

Assay [18] deals with human Retinoic Acid Receptor beta (RARb), RARB (gene 5915) (UniProt P10826). Description: ATG_RARb_TRANS: Attagene TRANS-FACTORIAL HepG2 Assay for human Retinoic Acid Receptor beta (AID 2283004). The method in brief: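 HepG2 cells were transiently transfected with GAL4-UAS reporter units that report activity of exogenous chimeric NR-Gal4 proteins, then exposed to compound for 24 h. Reporter mRNA was quantified by RT-PCR with capillary electrophoresis fluorescence, as gain of signal over DMSO.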
human Retinoic Acid Receptor beta (RARb), RARB (gene 5915), sequence (P10826 whole entry, looked up, the tested form may be a part): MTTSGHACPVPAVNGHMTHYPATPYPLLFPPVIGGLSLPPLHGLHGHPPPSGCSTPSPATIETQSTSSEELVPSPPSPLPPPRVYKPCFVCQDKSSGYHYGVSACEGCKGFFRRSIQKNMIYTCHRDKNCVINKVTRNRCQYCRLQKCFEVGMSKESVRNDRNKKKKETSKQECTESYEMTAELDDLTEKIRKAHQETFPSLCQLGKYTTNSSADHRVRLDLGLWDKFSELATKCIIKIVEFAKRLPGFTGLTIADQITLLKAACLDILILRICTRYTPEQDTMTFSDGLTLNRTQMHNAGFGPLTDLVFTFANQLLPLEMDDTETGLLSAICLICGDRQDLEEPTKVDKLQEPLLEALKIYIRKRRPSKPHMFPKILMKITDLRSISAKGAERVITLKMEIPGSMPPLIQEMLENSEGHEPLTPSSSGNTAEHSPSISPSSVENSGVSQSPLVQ

Assay [19] deals with Retinoic acid receptor alpha (Homo sapiens) (UniProt P10276). Briefly: ATG_RARa_TRANS: Attagene TRANS-FACTORIAL HepG2 Assay for human Retinoic Acid Receptor alpha (RARa) (AID 2283005). The method in brief: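 Reporter transcripts, measured by RT-PCR with fluorescent labeling and capillary electrophoresis after 24 h dosing, reflect activity of an exogenous human RARa–GAL4 fusion in transiently transfected HepG2. Fitted for increase relative to DMSO.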

human Thyroid Receptor alpha (THRa1), THRA (gene 7067), sequence (P10827 whole entry, looked up, the tested form may be a part): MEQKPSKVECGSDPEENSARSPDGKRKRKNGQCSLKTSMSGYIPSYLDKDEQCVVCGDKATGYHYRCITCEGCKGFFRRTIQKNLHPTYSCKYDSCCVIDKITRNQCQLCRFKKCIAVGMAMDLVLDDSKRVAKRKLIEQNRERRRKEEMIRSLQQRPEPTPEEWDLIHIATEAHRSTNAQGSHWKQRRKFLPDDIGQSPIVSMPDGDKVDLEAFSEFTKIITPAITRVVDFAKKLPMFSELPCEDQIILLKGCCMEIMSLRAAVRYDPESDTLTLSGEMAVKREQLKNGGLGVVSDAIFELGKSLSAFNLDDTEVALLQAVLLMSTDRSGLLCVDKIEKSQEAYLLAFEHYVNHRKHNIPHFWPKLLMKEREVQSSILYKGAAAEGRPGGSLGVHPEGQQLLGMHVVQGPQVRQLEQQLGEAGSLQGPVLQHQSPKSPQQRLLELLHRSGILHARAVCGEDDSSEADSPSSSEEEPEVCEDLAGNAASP
human Peroxisome Proliferator-activated Receptor alpha (PPARa), PPARA (gene 5465), sequence (Q07869 whole entry, looked up, the tested form may be a part): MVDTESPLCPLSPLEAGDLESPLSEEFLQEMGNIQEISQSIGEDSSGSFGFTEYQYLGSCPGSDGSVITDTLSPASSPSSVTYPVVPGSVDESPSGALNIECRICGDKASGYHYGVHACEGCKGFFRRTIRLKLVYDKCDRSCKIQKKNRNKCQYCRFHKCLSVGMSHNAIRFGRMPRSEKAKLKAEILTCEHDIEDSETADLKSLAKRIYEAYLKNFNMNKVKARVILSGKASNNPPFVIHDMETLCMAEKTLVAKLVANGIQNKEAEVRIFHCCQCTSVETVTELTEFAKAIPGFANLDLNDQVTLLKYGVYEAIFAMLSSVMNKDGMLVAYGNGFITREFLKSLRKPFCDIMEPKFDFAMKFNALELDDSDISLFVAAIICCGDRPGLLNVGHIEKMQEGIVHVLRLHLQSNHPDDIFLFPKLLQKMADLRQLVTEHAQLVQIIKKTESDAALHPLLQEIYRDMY
human Peroxisome Proliferator-activated Receptor delta (PPARd), PPARD (gene 5467), sequence (Q03181 whole entry, looked up, the tested form may be a part): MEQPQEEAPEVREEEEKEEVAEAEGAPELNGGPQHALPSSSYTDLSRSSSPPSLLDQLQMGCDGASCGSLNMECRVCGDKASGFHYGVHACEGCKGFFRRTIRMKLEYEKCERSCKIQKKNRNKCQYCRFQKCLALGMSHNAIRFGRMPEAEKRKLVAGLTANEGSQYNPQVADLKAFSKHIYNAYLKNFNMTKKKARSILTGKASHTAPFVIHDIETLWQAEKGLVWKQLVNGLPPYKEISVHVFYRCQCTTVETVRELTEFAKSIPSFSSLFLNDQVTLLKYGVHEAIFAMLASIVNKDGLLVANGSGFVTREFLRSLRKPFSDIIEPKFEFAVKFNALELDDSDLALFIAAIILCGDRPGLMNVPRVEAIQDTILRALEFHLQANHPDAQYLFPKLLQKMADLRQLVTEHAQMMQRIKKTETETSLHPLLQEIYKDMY
human Retinoid X Receptor beta (RXRb), RXRB (gene 6257), sequence (P28702 whole entry, looked up, the tested form may be a part): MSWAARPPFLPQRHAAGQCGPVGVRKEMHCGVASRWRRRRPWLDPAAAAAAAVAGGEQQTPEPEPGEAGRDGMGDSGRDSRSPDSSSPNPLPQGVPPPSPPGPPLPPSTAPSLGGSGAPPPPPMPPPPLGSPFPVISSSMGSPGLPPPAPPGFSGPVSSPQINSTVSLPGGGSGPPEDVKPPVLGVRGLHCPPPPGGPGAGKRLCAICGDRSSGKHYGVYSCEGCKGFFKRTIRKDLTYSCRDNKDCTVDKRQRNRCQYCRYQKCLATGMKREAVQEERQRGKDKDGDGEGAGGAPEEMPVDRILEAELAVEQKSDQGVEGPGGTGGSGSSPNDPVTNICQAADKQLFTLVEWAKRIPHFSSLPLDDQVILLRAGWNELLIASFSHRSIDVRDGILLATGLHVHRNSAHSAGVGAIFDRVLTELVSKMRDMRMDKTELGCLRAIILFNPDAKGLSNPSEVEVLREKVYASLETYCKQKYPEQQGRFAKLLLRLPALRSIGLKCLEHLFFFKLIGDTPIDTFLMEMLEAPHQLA
human RAR-related Orphan Receptor gamma (RORg), RORC (gene 6097), sequence (P51449 whole entry, looked up, the tested form may be a part): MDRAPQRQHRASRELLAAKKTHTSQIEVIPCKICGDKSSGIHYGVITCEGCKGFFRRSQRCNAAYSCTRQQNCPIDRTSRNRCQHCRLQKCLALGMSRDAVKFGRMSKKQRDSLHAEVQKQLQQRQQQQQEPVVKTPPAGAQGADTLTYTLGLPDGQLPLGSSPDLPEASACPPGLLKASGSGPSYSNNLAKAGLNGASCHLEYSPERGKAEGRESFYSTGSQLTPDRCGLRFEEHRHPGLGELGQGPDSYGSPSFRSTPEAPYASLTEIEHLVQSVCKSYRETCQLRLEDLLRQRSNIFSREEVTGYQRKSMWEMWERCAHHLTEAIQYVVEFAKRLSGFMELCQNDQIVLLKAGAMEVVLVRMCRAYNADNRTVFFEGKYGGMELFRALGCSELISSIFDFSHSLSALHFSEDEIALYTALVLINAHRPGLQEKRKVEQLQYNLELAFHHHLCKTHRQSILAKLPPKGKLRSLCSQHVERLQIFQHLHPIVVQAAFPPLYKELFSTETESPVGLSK
Retinoic acid receptor RXR-alpha (Homo sapiens), sequence (P19793 whole entry, looked up, the tested form may be a part): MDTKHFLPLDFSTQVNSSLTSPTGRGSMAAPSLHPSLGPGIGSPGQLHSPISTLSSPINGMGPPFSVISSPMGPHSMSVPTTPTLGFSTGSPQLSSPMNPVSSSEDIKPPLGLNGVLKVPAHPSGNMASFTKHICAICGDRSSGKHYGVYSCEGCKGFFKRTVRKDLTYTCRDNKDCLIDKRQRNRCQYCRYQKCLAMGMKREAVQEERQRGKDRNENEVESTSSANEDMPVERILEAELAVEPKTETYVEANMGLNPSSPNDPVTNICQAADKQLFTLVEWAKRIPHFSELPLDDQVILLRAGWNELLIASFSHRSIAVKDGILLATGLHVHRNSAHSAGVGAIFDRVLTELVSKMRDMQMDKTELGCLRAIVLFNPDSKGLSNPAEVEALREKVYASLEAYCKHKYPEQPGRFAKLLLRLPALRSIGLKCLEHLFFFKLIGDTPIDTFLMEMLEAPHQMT
human RAR-related Orphan Receptor beta (RORb), RORB (gene 6096), sequence (Q92753 whole entry, looked up, the tested form may be a part): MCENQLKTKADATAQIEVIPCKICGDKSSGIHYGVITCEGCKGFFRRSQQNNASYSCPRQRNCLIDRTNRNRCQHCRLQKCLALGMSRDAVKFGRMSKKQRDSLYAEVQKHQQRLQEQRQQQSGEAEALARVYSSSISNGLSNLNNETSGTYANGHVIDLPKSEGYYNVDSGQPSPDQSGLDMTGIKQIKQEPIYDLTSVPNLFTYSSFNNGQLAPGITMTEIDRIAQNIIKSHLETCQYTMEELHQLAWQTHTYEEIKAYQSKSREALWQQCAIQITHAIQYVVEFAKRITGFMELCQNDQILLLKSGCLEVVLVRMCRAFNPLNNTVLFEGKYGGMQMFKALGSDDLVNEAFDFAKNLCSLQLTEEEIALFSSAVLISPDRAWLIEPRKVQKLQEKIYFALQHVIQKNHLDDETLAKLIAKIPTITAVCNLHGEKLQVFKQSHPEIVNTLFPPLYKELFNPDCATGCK

Consider `CCNC(=S)NCC`, for which the result in assay [1], in assay [2], in assay [3], in [4], in assay [5] and in assay [6] was inactive.

A word on the AC50: it is the midpoint of the concentration-response curve, whichever way the signal moves. Turning to `CCCCCC#CC(=O)OC`, the result in assay [1], in assay [2], in [4], in assay [7] and in assay [8] was inactive. Moreover, the AC50 is 12.9 µM (active) in assay [3] and 100 µM (active) in assay [6].

As to `CCC(C)(CCCC(C)C)OC(C)=O` (stereo not given), the compound was called inactive in assay [1], in [2], in assay [3], in assay [4], in assay [7] and in assay [8]. In addition, the AC50 in assay [6] was 64.8 µM (active).

Consider `C=C(C)C(=O)OCCC(F)(F)C(F)(F)C(F)(F)C(F)(F)C(F)(F)C(F)(F)C(F)(F)C(F)(F)F`, for which the result in [9], in assay [10], in assay [11], in [12], in assay [13] and in assay [14] was inactive. The outcome in assay [15] and in assay [16] was inactive.

For the compound `CCCCCc1cccc(=O)o1`, the result in assay [1], in assay [2], in [4], in assay [8], in assay [6] and in assay [17] was inactive. In addition, in assay [3], the concentration at half-maximal activity (AC50) is 10.6 µM (active).

As to `CC(=O)Oc1c(C)c(C)c2c(c1C)CC[C@@](C)(CCC[C@H](C)CCC[C@H](C)CCCC(C)C)O2`, the outcome in assay [1], in assay [2], in [18], in [19], in assay [4] and in [5] was inactive. The compound was classed as inactive in assay [6] and in assay [17].

For the compound `CCCCOCCOCCOCCO`, the outcome in assay [1], in assay [2], in assay [18], in assay [3], in [8] and in assay [6] was inactive. Also, the result in assay [17] was inactive.

`CCO[Si](CC)(OCC)OCC`: the compound was called inactive in [1], in assay [2], in assay [18] and in assay [5]. In addition, the AC50 in assay [4] is 2.84 µM (active).

These data come from PubChem BioAssay (EPA / NIEHS).
